In PubChem BioAssay (NCI):
Compounds without any hit were thinned out: in the full panel of roughly 79,000, 15% have a hit. Values without a mark were called inactive. The source made the active and inactive calls. No stated cut-off is given here; in the data, active means growth inhibition above about 70%; inactive means the rest.

Tests used:
[1] = NCI Yeast Anticancer Drug Screen. Data for the rad52 strain (AID 147);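 further: 0% = growth of vehicle-treated control cultures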; settings: S. cerevisiae rad52 mutant growth inhibition, stronger effect = higher value
Summary of the method: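 Growth of repair-deficient yeast cells was compared between compound-treated and vehicle-treated cultures to give percent inhibition.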

[2] = NCI Yeast Anticancer Drug Screen. Data for the wt1 strain (AID 149);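 further: 0% = growth of vehicle-treated wt1 cultures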; settings: S. cerevisiae wt1 strain (SPY 50644) growth inhibition, stronger effect = higher value
Summary of the method: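 Measured: growth of wt1 yeast under compound versus vehicle treatment, reported as inhibition.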

[3] = NCI Yeast Anticancer Drug Screen. Data for the mgt1 strain (AID 153); settings: S. cerevisiae mgt1 mutant growth inhibition, stronger effect = higher value
Summary of the method: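 Compounds were applied to mgt1 mutant yeast, and growth was then compared against vehicle-treated control cultures to give percent inhibition.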

[4] = NCI Yeast Anticancer Drug Screen. Data for the rad50 strain (AID 155);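 further: 0% = growth of vehicle-only cultures of the same strain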; settings: S. cerevisiae rad50 strain growth inhibition, stronger effect = higher value
Summary of the method: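 Growth of the mutant yeast was measured after compound exposure and referenced to vehicle-treated cultures.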

[5] = NCI Yeast Anticancer Drug Screen. Data for the mec2-1 strain (AID 157); settings: S. cerevisiae mec2-1 strain, stronger effect = higher value
Summary of the method: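 Compounds were applied to mec2-1 yeast cells. Their growth was then compared with that of vehicle-treated cultures to give growth inhibition.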

[6] = NCI Yeast Anticancer Drug Screen. Data for the rad14 strain (AID 159);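 further: 0% = growth of vehicle-treated control cultures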; settings: S. cerevisiae rad14 strain growth inhibition, stronger effect = higher value
Summary of the method: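 Here, inhibition of yeast growth was measured after compound exposure, using a strain with a genetic defect in DNA damage repair and vehicle-treated cultures as the reference.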

[7] = NCI Yeast Anticancer Drug Screen. Data for the sgs1 mgt1 strain (AID 161);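 further: 0% = growth of cultures given vehicle only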; settings: S. cerevisiae sgs1 mgt1 strain, stronger effect = higher value
Summary of the method: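 Compounds are added to genetically altered yeast, and growth is compared with cultures given vehicle alone to give percent inhibition.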

[8] = NCI Yeast Anticancer Drug Screen. Data for the CLN2oe strain (AID 163);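 further: 0% = growth of vehicle-only control cultures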; settings: S. cerevisiae CLN2oe strain, stronger effect = higher value
Summary of the method: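 Cells of an engineered yeast line with disturbed cell-cycle regulation are treated with compound. Inhibition of growth is then calculated relative to the vehicle-treated reference.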

[9] = NCI Yeast Anticancer Drug Screen. Data for the cln2 rad14 strain (AID 165);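 further: 0% = growth equal to vehicle treated cultures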; settings: S. cerevisiae cln2 rad14 strain, stronger effect = higher value
Summary of the method: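 Strain: cln2 rad14 yeast, altered in cell cycle control and DNA damage repair. Read-out: growth inhibition vs vehicle.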

[10] = NCI Yeast Anticancer Drug Screen. Data for the bub3 strain (AID 167); settings: S. cerevisiae bub3 mutant strain, stronger effect = higher value
Summary of the method: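 Whole-cell yeast assay. The mutant strain was incubated with compounds, and growth inhibition was determined by comparison with vehicle-treated cells.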

[11] = NCI Yeast Anticancer Drug Screen. Data for the wt2 strain (AID 169);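 further: 0% = growth of vehicle-treated yeast cultures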; settings: S. cerevisiae wt2 strain growth inhibition, stronger effect = higher value
Summary of the method: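 Growth of compound-treated yeast is measured and expressed as inhibition relative to vehicle-only controls.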

[12] = NCI Yeast Anticancer Drug Screen. Data for the mlh1 strain (AID 171);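 further: 0% = growth of vehicle-treated control cultures of the same strain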; settings: S. cerevisiae mlh1 strain growth inhibition, stronger effect = higher value
Summary of the method: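 Test agents were incubated with yeast bearing a defined DNA damage repair or cell cycle control alteration; values are growth inhibition normalised to vehicle-treated cultures.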

[13] = NCI Yeast Anticancer Drug Screen. Data for the sgs1 strain (AID 173);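 further: 0% = growth of vehicle-only control cultures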; settings: S. cerevisiae sgs1 mutant, stronger effect = higher value
Summary of the method: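 Strain with an altered DNA repair or cell cycle pathway exposed to compound. Growth then measured. Value = inhibition versus vehicle control.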

[14] = NCI Yeast Anticancer Drug Screen. Data for the mlh1 rad18 strain (AID 175); settings: S. cerevisiae mlh1 rad18 strain growth inhibition, stronger effect = higher value
Summary of the method: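 A repair-deficient yeast strain is exposed to test compound, and growth is scored relative to vehicle-treated controls.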

[15] = at 5.0 µM (retest, dose inferred, filed as 0.5)
[16] = at 50.0 µM (retest, dose inferred, filed as 5.0)

Compound: N#Cc1ccc(C2NN=CC23C(=O)c2ccccc2OC3c2ccccc2)cc1 (stereo not drawn)
- growth inhibition ([1]; at 1.2 µM): 2%
- growth inhibition ([1]; at 3.7 µM): 5%
- growth inhibition ([1]; at 11.0 µM): 4%
- growth inhibition ([1]; at 33.0 µM): 3%
- growth inhibition ([1]; at 100.0 µM): 5%
- growth inhibition ([2]; at 1.2 µM): 0%
- growth inhibition ([2]; at 3.7 µM): 0%
- growth inhibition ([2]; at 11.0 µM): -1%
- growth inhibition ([2]; at 33.0 µM): -2%
- growth inhibition ([2]; at 100.0 µM): 2%
- growth inhibition ([3]; at 1.2 µM): -4%
- growth inhibition ([3]; at 3.7 µM): -2%
- growth inhibition ([3]; at 11.0 µM): 5%
- growth inhibition ([3]; at 33.0 µM): -3%
- growth inhibition ([3]; at 100.0 µM): 2%
- growth inhibition ([4]; at 1.2 µM): 2%
- growth inhibition ([4]; at 3.7 µM): 4%
- growth inhibition [4, 15]: 10%
- growth inhibition ([4]; at 11.0 µM): -6%
- growth inhibition ([4]; at 33.0 µM): 5%
- growth inhibition [4, 16]: 66%
- growth inhibition ([4]; at 50.0 µM): 73.3% (active)
- growth inhibition ([4]; at 100.0 µM): 3%
- growth inhibition ([5]; at 1.2 µM): 2%
- growth inhibition ([5]; at 3.7 µM): -2%
- growth inhibition [5, 15]: -19%
- growth inhibition ([5]; at 11.0 µM): -3%
- growth inhibition ([5]; at 33.0 µM): -4%
- growth inhibition [5, 16]: 85% (active)
- growth inhibition ([5]; at 50.0 µM): 77% (active)
- growth inhibition ([5]; at 100.0 µM): 1%
- growth inhibition ([6]; at 1.2 µM): 0%
- growth inhibition ([6]; at 3.7 µM): 1%
- growth inhibition ([6]; at 11.0 µM): 5%
- growth inhibition ([6]; at 33.0 µM): 3%
- growth inhibition ([6]; at 100.0 µM): 3%
- growth inhibition [7, 15]: -22%
- growth inhibition [7, 16]: 93% (active)
- growth inhibition ([7]; at 50.0 µM): 77.5% (active)
- growth inhibition ([8]; at 1.2 µM): -2%
- growth inhibition ([8]; at 3.7 µM): 2%
- growth inhibition ([8]; at 11.0 µM): 5%
- growth inhibition ([8]; at 33.0 µM): -1%
- growth inhibition ([8]; at 100.0 µM): 5%
- growth inhibition [9, 15]: -16%
- growth inhibition [9, 16]: 38%
- growth inhibition ([9]; at 50.0 µM): 61%
- growth inhibition ([10]; at 1.2 µM): -7%
- growth inhibition ([10]; at 3.7 µM): 0%
- growth inhibition [10, 15]: -28%
- growth inhibition ([10]; at 11.0 µM): 7%
- growth inhibition ([10]; at 33.0 µM): -2%
- growth inhibition [10, 16]: 16%
- growth inhibition ([10]; at 50.0 µM): 64%
- growth inhibition ([10]; at 100.0 µM): 0%
- growth inhibition ([11]; at 1.2 µM): 0%
- growth inhibition ([11]; at 3.7 µM): 0%
- growth inhibition ([11]; at 11.0 µM): 2%
- growth inhibition ([11]; at 33.0 µM): 1%
- growth inhibition ([11]; at 100.0 µM): 3%
- growth inhibition ([12]; at 1.2 µM): 0%
- growth inhibition ([12]; at 3.7 µM): -5%
- growth inhibition ([12]; at 11.0 µM): 0%
- growth inhibition ([12]; at 33.0 µM): -2%
- growth inhibition ([12]; at 100.0 µM): 4%
- growth inhibition ([13]; at 1.2 µM): 0%
- growth inhibition ([13]; at 3.7 µM): -4%
- growth inhibition ([13]; at 11.0 µM): -3%
- growth inhibition ([13]; at 33.0 µM): -3%
- growth inhibition ([13]; at 100.0 µM): -1%
- growth inhibition [14, 15]: -14%
- growth inhibition [14, 16]: 60%
- growth inhibition ([14]; at 50.0 µM): 56.4%
